One molecule from ChEMBL document CHEMBL1961873, “Compounds: GSK PKIS; Assays: Nanosyn kinase panel” (2012) can be followed below.

Each structure is given as a SMILES string.

For assay [1], the target named is Sphingosine kinase 1 (Homo sapiens) (UniProt Q9NYA1). Particulars: at 1 µM.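 Note: mean SPHK1 inhibition value reported from the GSK PKIS kinase panel screen.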
Assay [2] deals with T1, Sphingosine kinase 2 (Homo sapiens) (UniProt Q9NRA0).
T1 sequence (whole entry): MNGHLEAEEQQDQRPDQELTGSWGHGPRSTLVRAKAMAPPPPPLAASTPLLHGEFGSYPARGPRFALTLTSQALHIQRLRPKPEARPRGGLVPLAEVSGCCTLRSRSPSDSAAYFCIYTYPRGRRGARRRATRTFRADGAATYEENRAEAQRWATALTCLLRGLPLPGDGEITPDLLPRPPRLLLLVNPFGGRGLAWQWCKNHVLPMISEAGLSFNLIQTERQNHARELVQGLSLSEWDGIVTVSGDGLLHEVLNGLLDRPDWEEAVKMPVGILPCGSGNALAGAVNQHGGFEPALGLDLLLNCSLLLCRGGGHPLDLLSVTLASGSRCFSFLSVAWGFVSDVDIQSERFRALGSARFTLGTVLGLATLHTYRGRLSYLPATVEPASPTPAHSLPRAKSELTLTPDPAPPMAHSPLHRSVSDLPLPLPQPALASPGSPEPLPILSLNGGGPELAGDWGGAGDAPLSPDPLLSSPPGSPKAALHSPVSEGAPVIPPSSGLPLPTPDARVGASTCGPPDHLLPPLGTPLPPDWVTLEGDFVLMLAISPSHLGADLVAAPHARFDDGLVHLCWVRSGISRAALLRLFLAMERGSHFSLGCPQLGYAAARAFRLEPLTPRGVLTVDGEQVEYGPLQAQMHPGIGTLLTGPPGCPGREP
Particulars: at 0.1 µM.

Assay [3] has as its target T1, Sphingosine kinase 2 (Homo sapiens). As to conditions: at 1 µM.
The target of assay [4] is Casein kinase II subunit alpha (Homo sapiens) (UniProt P68400). Particulars: at 0.1 µM.
Assay [5] shares this target. Particulars: at 1 µM.
The target in assay [6] is T2, Inhibitor of nuclear factor kappa-B kinase subunit alpha (Homo sapiens) (UniProt O15111).
T2 sequence (whole entry): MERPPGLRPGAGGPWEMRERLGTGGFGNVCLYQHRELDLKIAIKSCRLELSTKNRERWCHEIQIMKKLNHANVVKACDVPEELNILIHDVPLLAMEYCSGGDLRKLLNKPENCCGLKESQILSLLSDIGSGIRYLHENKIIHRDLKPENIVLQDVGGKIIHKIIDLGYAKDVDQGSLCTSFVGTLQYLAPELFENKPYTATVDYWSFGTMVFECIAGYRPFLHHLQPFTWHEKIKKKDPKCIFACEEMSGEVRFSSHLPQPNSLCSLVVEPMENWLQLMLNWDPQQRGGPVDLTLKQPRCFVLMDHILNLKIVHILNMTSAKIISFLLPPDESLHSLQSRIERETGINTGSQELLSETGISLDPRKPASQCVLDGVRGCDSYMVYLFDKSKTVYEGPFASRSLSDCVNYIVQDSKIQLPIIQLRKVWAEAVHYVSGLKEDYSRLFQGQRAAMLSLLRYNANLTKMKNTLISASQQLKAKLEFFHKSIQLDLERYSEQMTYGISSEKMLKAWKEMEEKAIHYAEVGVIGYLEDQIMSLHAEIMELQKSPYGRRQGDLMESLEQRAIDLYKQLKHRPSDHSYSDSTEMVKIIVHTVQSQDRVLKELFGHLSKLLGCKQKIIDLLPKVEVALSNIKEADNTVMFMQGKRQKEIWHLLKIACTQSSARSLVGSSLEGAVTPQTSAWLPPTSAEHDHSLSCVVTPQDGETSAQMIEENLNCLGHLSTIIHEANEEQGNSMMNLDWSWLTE
As to conditions: at 0.1 µM.

For assay [7], the target named is T2, Inhibitor of nuclear factor kappa-B kinase subunit alpha (Homo sapiens). Particulars: at 1 µM.
Assay [8] concerns the target T3, Inhibitor of nuclear factor kappa-B kinase subunit beta (Homo sapiens) (UniProt O14920).
T3 sequence (whole entry): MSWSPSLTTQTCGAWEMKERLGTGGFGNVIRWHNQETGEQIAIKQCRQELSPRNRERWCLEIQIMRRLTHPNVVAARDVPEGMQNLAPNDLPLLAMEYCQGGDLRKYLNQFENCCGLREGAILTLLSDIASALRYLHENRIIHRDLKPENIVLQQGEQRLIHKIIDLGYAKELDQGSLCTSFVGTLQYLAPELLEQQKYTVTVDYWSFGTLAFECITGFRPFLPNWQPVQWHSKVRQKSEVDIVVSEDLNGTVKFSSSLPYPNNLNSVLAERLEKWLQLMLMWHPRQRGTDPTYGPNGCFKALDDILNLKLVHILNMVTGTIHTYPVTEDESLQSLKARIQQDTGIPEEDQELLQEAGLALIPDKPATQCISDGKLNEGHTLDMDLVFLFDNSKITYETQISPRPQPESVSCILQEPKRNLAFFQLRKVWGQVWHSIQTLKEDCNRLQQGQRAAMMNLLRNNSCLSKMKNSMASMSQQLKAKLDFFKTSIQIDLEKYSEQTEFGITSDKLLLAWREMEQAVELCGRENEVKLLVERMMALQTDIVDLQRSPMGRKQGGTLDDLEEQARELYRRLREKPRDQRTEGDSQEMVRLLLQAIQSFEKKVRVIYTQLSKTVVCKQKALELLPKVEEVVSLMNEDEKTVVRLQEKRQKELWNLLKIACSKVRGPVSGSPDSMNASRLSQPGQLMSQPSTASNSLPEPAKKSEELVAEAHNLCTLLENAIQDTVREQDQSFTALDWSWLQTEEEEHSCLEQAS
As to conditions: at 0.1 µM.

For assay [9], the target named is T3, Inhibitor of nuclear factor kappa-B kinase subunit beta (Homo sapiens). Particulars: at 1 µM.
In assay [10] the target is T4, Inhibitor of nuclear factor kappa-B kinase subunit epsilon (Homo sapiens) (UniProt Q14164).
T4 sequence (whole entry): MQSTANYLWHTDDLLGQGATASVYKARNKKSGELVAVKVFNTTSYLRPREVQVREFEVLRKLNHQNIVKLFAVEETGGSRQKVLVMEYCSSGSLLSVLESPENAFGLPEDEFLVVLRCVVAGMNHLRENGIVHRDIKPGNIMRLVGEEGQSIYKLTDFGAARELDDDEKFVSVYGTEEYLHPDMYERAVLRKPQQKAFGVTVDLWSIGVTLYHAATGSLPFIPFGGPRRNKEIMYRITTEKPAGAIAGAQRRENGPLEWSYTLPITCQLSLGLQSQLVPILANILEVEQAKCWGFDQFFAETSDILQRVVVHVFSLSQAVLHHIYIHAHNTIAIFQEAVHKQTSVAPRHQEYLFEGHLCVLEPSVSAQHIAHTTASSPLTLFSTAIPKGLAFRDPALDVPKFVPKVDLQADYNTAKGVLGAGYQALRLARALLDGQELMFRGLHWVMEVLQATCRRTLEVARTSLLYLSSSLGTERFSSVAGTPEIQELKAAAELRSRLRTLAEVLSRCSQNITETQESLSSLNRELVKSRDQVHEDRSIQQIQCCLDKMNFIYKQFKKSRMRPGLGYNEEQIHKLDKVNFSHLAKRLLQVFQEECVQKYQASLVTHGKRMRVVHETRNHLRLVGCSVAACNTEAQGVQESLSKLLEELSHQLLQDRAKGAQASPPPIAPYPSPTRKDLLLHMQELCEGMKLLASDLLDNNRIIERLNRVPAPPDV
Particulars: at 0.1 µM.

Assay [11] has as its target T4, Inhibitor of nuclear factor kappa-B kinase subunit epsilon (Homo sapiens). As to conditions: at 1 µM.
The target of assay [12] is T5, Serine/threonine-protein kinase Nek1 (Homo sapiens) (UniProt Q96PY6).
T5 sequence (whole entry): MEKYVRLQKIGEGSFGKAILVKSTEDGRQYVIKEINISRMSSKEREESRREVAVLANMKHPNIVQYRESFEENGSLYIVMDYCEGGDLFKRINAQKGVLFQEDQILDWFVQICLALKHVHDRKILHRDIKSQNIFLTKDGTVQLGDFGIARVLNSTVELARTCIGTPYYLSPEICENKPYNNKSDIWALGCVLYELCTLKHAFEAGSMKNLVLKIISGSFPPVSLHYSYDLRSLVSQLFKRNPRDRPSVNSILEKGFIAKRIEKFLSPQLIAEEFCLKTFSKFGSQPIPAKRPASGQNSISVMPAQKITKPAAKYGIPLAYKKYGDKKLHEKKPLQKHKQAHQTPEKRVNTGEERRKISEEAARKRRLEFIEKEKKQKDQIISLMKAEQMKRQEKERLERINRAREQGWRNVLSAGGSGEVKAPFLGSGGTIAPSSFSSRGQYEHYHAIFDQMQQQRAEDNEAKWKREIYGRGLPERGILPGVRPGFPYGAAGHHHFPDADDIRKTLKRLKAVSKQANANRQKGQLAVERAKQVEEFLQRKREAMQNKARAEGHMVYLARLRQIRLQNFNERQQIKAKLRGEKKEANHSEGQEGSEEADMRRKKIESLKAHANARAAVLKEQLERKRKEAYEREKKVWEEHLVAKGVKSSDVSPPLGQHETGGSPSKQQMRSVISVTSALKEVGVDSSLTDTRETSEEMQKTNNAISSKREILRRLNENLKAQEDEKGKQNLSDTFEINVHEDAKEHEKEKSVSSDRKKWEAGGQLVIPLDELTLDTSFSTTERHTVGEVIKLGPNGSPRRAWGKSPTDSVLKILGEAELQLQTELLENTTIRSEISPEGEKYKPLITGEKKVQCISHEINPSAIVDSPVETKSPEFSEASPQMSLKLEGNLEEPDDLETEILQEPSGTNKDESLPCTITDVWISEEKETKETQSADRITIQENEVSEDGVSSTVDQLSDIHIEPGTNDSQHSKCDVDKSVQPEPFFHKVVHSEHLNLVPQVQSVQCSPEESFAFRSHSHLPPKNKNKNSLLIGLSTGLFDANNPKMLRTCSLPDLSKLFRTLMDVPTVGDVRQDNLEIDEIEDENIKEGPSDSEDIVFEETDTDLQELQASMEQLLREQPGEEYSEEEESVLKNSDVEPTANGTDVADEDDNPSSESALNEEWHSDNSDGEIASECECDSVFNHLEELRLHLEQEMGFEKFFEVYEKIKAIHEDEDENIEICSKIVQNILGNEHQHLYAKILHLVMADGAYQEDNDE
As to conditions: at 0.1 µM.

In assay [13] the target is T5, Serine/threonine-protein kinase Nek1 (Homo sapiens). As to conditions: at 1 µM.
For assay [14], the target named is T6, Serine/threonine-protein kinase Nek2 (Homo sapiens) (UniProt P51955).
T6 sequence (whole entry): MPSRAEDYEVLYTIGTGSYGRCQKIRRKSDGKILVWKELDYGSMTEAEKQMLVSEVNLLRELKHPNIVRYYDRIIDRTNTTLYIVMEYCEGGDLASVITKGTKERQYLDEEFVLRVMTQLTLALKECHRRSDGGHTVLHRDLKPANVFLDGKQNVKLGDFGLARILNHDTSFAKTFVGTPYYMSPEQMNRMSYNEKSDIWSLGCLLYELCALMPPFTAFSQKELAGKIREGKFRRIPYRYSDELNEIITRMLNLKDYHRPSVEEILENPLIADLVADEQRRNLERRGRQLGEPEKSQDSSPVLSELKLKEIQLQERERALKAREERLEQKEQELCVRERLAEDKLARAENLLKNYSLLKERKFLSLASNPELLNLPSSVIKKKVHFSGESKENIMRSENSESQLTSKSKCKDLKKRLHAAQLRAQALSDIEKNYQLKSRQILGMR
Particulars: at 0.1 µM.

In assay [15] the target is T6, Serine/threonine-protein kinase Nek2 (Homo sapiens). Particulars: at 1 µM.
Assay [16] addresses Serine/threonine-protein kinase Nek6 (Homo sapiens) (UniProt Q9HC98). As to conditions: at 0.1 µM.
The target is the same in assay [17]. As to conditions: at 1 µM.
In assay [18] the target is Serine/threonine-protein kinase Nek7 (Homo sapiens) (UniProt Q8TDX7). As to conditions: at 0.1 µM.
The target is the same in assay [19]. As to conditions: at 1 µM.
Assay [20] has as its target T7, Serine/threonine-protein kinase Nek9 (Homo sapiens) (UniProt Q8TD19).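 Note: reported value is the mean percent inhibition of NEK9.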
T7 sequence (whole entry): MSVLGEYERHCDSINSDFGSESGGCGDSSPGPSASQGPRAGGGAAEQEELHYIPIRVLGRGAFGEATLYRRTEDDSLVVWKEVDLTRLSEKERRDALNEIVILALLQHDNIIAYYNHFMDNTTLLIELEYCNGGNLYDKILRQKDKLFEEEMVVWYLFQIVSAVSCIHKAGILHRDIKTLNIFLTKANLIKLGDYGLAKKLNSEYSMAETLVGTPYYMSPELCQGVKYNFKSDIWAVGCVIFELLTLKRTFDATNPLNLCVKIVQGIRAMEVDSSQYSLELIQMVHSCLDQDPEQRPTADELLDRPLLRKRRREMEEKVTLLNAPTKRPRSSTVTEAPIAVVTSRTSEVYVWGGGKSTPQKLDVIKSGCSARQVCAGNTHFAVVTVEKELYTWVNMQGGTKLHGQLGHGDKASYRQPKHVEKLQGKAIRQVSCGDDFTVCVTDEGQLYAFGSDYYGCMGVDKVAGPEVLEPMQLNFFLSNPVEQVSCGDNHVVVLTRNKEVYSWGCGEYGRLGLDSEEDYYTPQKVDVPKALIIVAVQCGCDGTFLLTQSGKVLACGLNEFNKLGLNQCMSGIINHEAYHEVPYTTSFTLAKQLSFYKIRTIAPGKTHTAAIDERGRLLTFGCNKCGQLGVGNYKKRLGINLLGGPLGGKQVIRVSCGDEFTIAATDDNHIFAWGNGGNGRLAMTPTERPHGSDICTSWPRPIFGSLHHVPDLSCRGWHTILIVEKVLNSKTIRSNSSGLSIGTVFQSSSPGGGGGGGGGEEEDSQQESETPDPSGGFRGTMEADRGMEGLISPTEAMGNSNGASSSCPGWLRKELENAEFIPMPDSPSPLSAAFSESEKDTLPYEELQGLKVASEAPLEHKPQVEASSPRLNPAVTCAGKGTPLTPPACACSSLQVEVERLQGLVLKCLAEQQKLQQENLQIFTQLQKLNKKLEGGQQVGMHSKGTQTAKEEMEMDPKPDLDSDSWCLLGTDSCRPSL
As to conditions: at 0.1 µM.

Serine/threonine-protein kinase Nek7 (Homo sapiens), sequence (Q8TDX7 whole entry, looked up): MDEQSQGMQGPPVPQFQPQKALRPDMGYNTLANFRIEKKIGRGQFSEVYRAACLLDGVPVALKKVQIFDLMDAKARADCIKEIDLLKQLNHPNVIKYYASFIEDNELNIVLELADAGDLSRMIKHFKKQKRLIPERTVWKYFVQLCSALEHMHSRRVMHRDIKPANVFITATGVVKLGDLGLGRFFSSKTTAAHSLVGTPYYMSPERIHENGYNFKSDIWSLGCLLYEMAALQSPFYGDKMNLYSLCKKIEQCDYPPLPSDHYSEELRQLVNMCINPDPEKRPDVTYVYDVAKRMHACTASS
Casein kinase II subunit alpha (Homo sapiens), sequence (P68400 whole entry, looked up): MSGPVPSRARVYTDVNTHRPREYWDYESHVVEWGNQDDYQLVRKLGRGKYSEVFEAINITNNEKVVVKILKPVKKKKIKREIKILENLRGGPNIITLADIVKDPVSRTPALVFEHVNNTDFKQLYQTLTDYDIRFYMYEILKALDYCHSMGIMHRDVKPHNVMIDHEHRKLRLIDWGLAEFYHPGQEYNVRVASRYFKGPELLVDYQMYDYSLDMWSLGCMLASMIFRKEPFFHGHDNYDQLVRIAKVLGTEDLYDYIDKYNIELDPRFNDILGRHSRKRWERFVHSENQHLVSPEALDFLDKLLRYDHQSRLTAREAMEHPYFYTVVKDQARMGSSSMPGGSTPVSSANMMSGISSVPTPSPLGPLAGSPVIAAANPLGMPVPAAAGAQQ
Serine/threonine-protein kinase Nek6 (Homo sapiens), sequence (Q9HC98 whole entry): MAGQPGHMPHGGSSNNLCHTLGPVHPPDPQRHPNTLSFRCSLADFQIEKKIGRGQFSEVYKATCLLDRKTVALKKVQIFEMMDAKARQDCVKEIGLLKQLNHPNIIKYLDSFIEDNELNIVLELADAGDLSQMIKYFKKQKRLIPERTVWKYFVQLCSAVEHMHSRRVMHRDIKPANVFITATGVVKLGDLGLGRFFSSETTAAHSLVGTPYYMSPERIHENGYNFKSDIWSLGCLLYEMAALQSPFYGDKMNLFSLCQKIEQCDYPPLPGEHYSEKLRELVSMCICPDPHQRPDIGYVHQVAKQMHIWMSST
Sphingosine kinase 1 (Homo sapiens), sequence (Q9NYA1 whole entry): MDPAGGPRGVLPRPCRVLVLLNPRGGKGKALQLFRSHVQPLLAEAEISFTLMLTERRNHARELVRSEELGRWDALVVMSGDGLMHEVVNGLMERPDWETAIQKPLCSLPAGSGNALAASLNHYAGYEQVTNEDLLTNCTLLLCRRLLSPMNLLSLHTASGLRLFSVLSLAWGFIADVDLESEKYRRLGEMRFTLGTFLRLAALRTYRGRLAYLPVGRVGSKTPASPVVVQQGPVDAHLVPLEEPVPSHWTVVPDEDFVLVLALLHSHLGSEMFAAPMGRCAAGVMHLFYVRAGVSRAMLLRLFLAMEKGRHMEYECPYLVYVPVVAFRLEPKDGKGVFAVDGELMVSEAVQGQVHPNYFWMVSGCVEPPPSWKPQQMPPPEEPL

Usually inhibition stands for the drop in the measured response relative to a control, in per cent. Turning to `CCS(=O)(=O)c1ccc(OC)c(Nc2ncc(-c3cccc(C(C)=O)c3)o2)c1`, the inhibition in assay [1] is -2.18%; in [2], 0.25%; in assay [3], 0.73%; in [4], 6.61%; in [5], 21.6%; in assay [6] it was -1.71%. Also, the inhibition is -1.11% in [7]; 5.35% in [8]; 5.04% in [9]; 6.89% in assay [10]; 5.1% in assay [11]; 1.59% in assay [12]. The inhibition in assay [13] was 4.9%; in [14], 3.34%; in assay [15], 2.2%; in assay [16], 3.06%; in assay [17], 3.18%; in assay [18], 2.79%. Further, the inhibition turned out to be 3.24% in [19] and 5.45% in [20].
